Laboratory results from PubChem BioAssay (Tox21).
Where “and” joins values, the source holds several entries; their conditions need not be identical. Equal values may be shown once. Inconclusive results are not listed. Where a structure was tested more than once in an assay, its records may differ in their call. Calls of active or inactive are those of the source. Unless noted, calls come from the whole dose curve; as a rule, active = well fitted curve in the direction sought with a large enough effect in the repeat runs; inconclusive = weak or mixed curves; inactive = no such curve, though single readings can be large; an effect the other way counts as inactive or inconclusive.

What was measured:
[1] = qHTS assay to identify small molecule agonists of the hypoxia (HIF-1) signaling pathway - cell viability counter screen (AID 1224844; calls by dose curve; note: nearly all actives have a fitted effect of over 50% in size; note: potency is the fitted concentration of half-maximal effect)
How it was run: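 HRE-bla ME-180 cells, 2,000/well in 0.5% dialyzed FBS medium, treated 17 h at 37C with compounds. Viability read in the same wells as the bla reporter, by CellTiter-Glo luminescence after 30 min at room temperature.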

[2] = qHTS assay to identify small molecule agonists of H2AX - cell viability counter screen (AID 1224847; calls by dose curve; note: nearly all actives have a fitted effect of over 30% in size; note: potency is the fitted concentration of half-maximal effect)
How it was run: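 Cells plated first: CHO-K1, 1000 per well in 10% FBS medium, incubated overnight at 37C. Then 15-point compound titration added (final DMSO 0.76%) for 3 hr. Finally CellTiter-Glo added and luminescence read.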

[3] = qHTS RealTime-Glo MT Cell Viability Assay in HepG2 cells - 24 hour (AID 1224867); note: nearly all actives have a fitted effect of over 50% in size; note: potency is the fitted concentration of half-maximal effect
How it was run: (§1)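 HepG2 cells (600/well) were dispensed with RealTime-Glo reagents, incubated 5 h at 37 °C, then treated with compounds in DMSO for up to 40 h. Nonlytic NanoLuc luminescence reflecting viable cells was read at each stated time point.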

[4] = qHTS RealTime-Glo MT Cell Viability Assay in HEK293 cells - 32 hour (AID 1224868); note: nearly all actives have a fitted effect of over 50% in size; note: potency is the fitted concentration of half-maximal effect
How it was run: (§2)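 HEK293 cells seeded with NanoLuc/prosubstrate reagent, rested 5 h at 37 C, then dosed and kept at 37 C up to 40 h. Nonlytic real-time luminescence from viable cells read at 0, 8, 16, 24, 32 and 40 h.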

[5] = A CellTox Green Cytotoxicity Assay to monitor cytotoxicity in HEK293 cells - 0 hour (AID 1224869); note: nearly all actives have a fitted effect of over 50% in size
How it was run: (§3)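 HEK293 cells, 600/well, were preincubated 5 hours and then exposed to compounds at 37 C for up to 40 hours. A cell-impermeant cyanine dye staining dead-cell DNA was read by fluorescence at 0, 8, 16, 24, 32 and 40 h time points.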

[6] = qHTS RealTime-Glo MT Cell Viability Assay in HepG2 cells - 40 hour (AID 1224870); note: nearly all actives have a fitted effect of over 50% in size; note: potency is the fitted concentration of half-maximal effect
How it was run: (§4)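 Real-time viability: cells seeded at 600 per well together with NanoLuc and cell-permeant prosubstrate, compounds added after 5 h incubation. Luminescence tracked at 0, 8, 16, 24, 32 and 40 h of exposure.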

[7] = qHTS RealTime-Glo MT Cell Viability Assay in HepG2 cells - 8 hour (AID 1224873); note: nearly all actives have a fitted effect of over 55% in size; note: potency is the fitted concentration of half-maximal effect
How it was run: as §4

[8] = qHTS RealTime-Glo MT Cell Viability Assay in HEK293 cells - 40 hour (AID 1224874); details: RealTime-Glo luminescence; max response: stronger effect = lower value; note: nearly all actives have a fitted effect of over 50% in size; note: potency is the fitted concentration of half-maximal effect
How it was run: (§5)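 600 cells/well were plated with the nonlytic NanoLuc/prosubstrate reagent, pre-incubated 5 h, then given 23 nL of compound in DMSO. Incubation at 37 C for 40 h, with luminescence from viable-cell-reduced substrate read repeatedly from 0 h.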

[9] = A CellTox Green Cytotoxicity Assay to monitor cytotoxicity in HEK293 cells - 24 hour (AID 1224875); note: nearly all actives have a fitted effect of over 45% in size; note: potency is the fitted concentration of half-maximal effect
How it was run: as §3

[10] = qHTS RealTime-Glo MT Cell Viability Assay in HepG2 cells - 32 hour (AID 1224877); note: nearly all actives have a fitted effect of over 55% in size; note: potency is the fitted concentration of half-maximal effect
How it was run: as §1

[11] = A CellTox Green Cytotoxicity Assay to monitor cytotoxicity in HepG2 cells - 24 hour (AID 1224878); note: nearly all actives have a fitted effect of over 45% in size; note: potency is the fitted concentration of half-maximal effect
How it was run: (§6)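 HepG2 cells, 600/well, preincubated 5 h with CellTox Green dye, then exposed to Tox21 compounds in DMSO at 37 C for up to 40 h. Dead-cell DNA fluorescence read at the indicated time point.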

[12] = qHTS RealTime-Glo MT Cell Viability Assay in HEK293 cells - 0 hour (AID 1224880); note: top concentration of the series differs between compounds; nearly all actives have a fitted effect of over 45% in size
How it was run: as §5

[13] = qHTS assay to identify small molecule agonists of the hypoxia (HIF-1) signaling pathway (AID 1224846; active = well fitted activation curve with a large enough effect in the signal ratio in the repeat runs, not every such curve was filed as active; the % refers to the signal ratio)
How it was run: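 HRE-bla ME-180 beta-lactamase reporter cells in medium with 0.5% dialyzed FBS, pre-incubated 5 h then exposed to compounds 17 h at 37C, 5% CO2; reporter induction read with CCF4-AM FRET substrate.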

[14] = qHTS assay to identify small molecule antagonists of the estrogen related receptor (ERR) signaling pathway from Tox21 library (AID 1224848); note: nearly all actives have a fitted effect of over 50% in size; note: potency is the fitted concentration of half-maximal effect
How it was run: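 Reading was by luminescence 30 min after ONE-Glo addition. Before that, ERR cells at 2,000 per well had rested 6 h at 37 C/5% CO2 and then received pin-tooled compounds in DMSO for 18 h at 37 C.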

[15] = qHTS assay to identify small molecule agonists of the estrogen related receptor (ERR) signaling pathway from Tox21 library (AID 1224849; calls by dose curve; note: nearly all actives have a fitted effect of over 15% in size); details: ERR reporter cell line, ONE-Glo luciferase, 18 h; at 92.4 µM (top of the series) unless noted
How it was run: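 ERR reporter cells (NTP line) pre-incubated 6 hours at 37 C, then exposed to compounds for 18 hours at 37 C. ONE-Glo luciferase luminescence was read after 30 minutes at room temperature.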

[16] = A CellTox Green Cytotoxicity Assay to monitor cytotoxicity in HEK293 cells - 40 hour (AID 1224871); note: nearly all actives have a fitted effect of over 45% in size; note: potency is the fitted concentration of half-maximal effect
How it was run: as §3

[17] = qHTS RealTime-Glo MT Cell Viability Assay in HEK293 cells - 16 hour (AID 1224872); note: nearly all actives have a fitted effect of over 50% in size; note: potency is the fitted concentration of half-maximal effect
How it was run: as §2

[18] = A CellTox Green Cytotoxicity Assay to monitor cytotoxicity in HepG2 cells - 40 hour (AID 1224879); note: nearly all actives have a fitted effect of over 40% in size; note: potency is the fitted concentration of half-maximal effect
How it was run: as §6

[19] = A CellTox Green Cytotoxicity Assay to monitor cytotoxicity in HepG2 cells - 16 hour (AID 1224876); note: nearly all actives have a fitted effect of over 45% in size; note: potency is the fitted concentration of half-maximal effect
How it was run: as §6
% is set by controls: 0 for no effect and ±100 for the full control effect.

C[C@]12CC[C@H]3[C@@H](CCC4=CC(=O)CC[C@@]43C)[C@@H]1CC[C@@H]2O
inactive: Potency [1] | Potency [2] | Potency [3] | Potency [5] | Potency [6] | Potency [7] | Potency [9] | Potency [10] | Potency [11] | Potency [12]
active: Potency [4] 48.6 µM | Potency [8] 48.6 µM

Nc1ccc(Sc2ccc(N)cc2)cc1
inactive: Potency [1] | outcome [13] | Potency [14] | activity change, positive = activation [15] 9.92% | Potency [3] | Potency [4] | Potency [5] | Potency [16] | Potency [17] | Potency [7] | Potency [9] | Potency [10]

CC(C)CC(C)(c1ccc(O)cc1)c1ccc(O)cc1
43.8 µM (active) and inactive: Potency [17]
active: Potency [2] 101 µM and 89.8 µM | Potency [4] 39 µM | Potency [16] 55.1 µM | Potency [8] 27.6 µM | Potency [11] 43.8 µM | Potency [18] 43.8 µM
inactive: Potency [1] | activity change, positive = activation [15] -67.3% and -18.5% | Potency [5] | Potency [6] | Potency [10]
54.6 µM (active) and inactive: Potency [14]

CC(C)C1CCC(Cc2ccc(Cl)cc2)C1(O)Cn1cncn1 (stereo unspecified)
active: Potency [1] 54.4 µM | Potency [2] 88.9 µM | Potency [14] 27 µM | Potency [3] 43.2 µM | Potency [4] 12.2 µM | Potency [16] 24.3 µM | Potency [17] 12.2 µM | Potency [7] 24.3 µM | Potency [8] 10.9 µM | Potency [9] 24.3 µM | Potency [19] 48.5 µM | Potency [10] 48.5 µM | Potency [11] 43.2 µM | Potency [18] 43.2 µM
inactive: activity change, positive = activation [15] -68.5% | Potency [12]

COc1cc(C=O)cc2c1[C@H](COC(N)=O)[C@]1(OC(C)=O)ON2C[C@H]2[C@@H]1N2C(C)=O
inactive: Potency [2] | activity change, positive = activation [15] -41% | Potency [16] | Potency [7] | Potency [9] | Potency [19] | Potency [12]
active: Potency [1] 3.89 µM | Potency [14] 0.273 µM | Potency [4] 0.0549 µM | Potency [8] 0.0309 µM | Potency [11] 0.11 µM | Potency [18] 0.0776 µM

NC(=O)CCl
inactive: Potency [1] | outcome [13] | Potency [3] | Potency [5] | Potency [6] | Potency [16] | Potency [17] | Potency [7] | max response [8] 11.6% | Potency [9] | Potency [19] | Potency [10] | Potency [11] | Potency [18] | Potency [12]

CC(C)(c1ccc(O)c(-c2ccccc2)c1)c1ccc(O)c(-c2ccccc2)c1
active: Potency [1] 17.4 µM | Potency [2] 25.3 µM | Potency [14] 24.3 µM | Potency [3] 49 µM | Potency [4] 21.9 µM | Potency [17] 21.9 µM | Potency [7] 49 µM | Potency [8] 19.5 µM | Potency [11] 49 µM | Potency [18] 49 µM
inactive: activity change, positive = activation [15] -69.8% | Potency [5] | Potency [12]

O=c1c(C2CC(c3ccc(-c4ccc(Br)cc4)cc3)Cc3ccccc32)c(O)sc2ccccc12 (stereo unspecified)
active: Potency [1] 15.1 µM | Potency [14] 7.5 µM
inactive: Potency [2] | activity change, positive = activation [15] -54.2% [at 42.5 µM] | Potency [4] | Potency [16] | Potency [17] | max response [8] -20.8% | Potency [9] | Potency [19] | Potency [11] | Potency [18]

CCCCCCCCCC[N+](C)(C)CCCCCCCCCC
active: Potency [1] 27.5 µM | Potency [2] 40.1 µM | Potency [3] 7.76 µM | Potency [6] 7.76 µM | Potency [16] 17.4 µM | Potency [17] 4.36 µM | Potency [8] 0.977 µM | Potency [9] 15.5 µM | Potency [19] 12.3 µM | Potency [10] 7.76 µM | Potency [11] 11 µM | Potency [18] 8.71 µM

CC(C)(C)C(O)C(Oc1ccc(-c2ccccc2)cc1)n1cncn1 (stereo unspecified)
active: Potency [1] 54.9 µM | Potency [14] 27.3 µM | Potency [4] 24.5 µM | Potency [17] 49 µM | Potency [8] 21.9 µM
inactive: activity change, positive = activation [15] -60.3% | Potency [3] | Potency [5] | Potency [16] | Potency [7] | Potency [9] | Potency [19] | Potency [10] | Potency [12]

COP(=O)(OC)SCn1c(=O)oc2cc(Cl)cnc21
active: Potency [1] 49 µM | Potency [18] 49 µM
inactive: outcome [13] | activity change, positive = activation [15] -27.7% | Potency [3] | Potency [5] | Potency [6] | Potency [7] | Potency [9] | Potency [19] | Potency [10] | Potency [11] | Potency [12]

O=C(CBr)c1ccc(O)cc1
inactive: Potency [1] | outcome [13] | activity change, positive = activation [15] -26% | Potency [3] | Potency [5] | Potency [6] | Potency [16] | Potency [7] | max response [8] 22.3% | Potency [9] | Potency [19] | Potency [10] | Potency [11] | Potency [12]

O=[N+]([O-])c1ccc2ccc3cccc4ccc1c2c34
active: Potency [1] 34.7 µM
inactive: Potency [2] | Potency [3] | Potency [4] | Potency [6] | Potency [17] | Potency [7] | max response [8] -23.8% | Potency [19] | Potency [10] | Potency [11] | Potency [12]

O=S(=O)(c1ccc(Cl)cc1)c1ccc(Cl)cc1
active: Potency [2] 57.3 µM | Potency [14] 13.9 µM
inactive: Potency [1] | activity change, positive = activation [15] -35.9% | Potency [3] | Potency [5] | Potency [19] | Potency [10] | Potency [11] | Potency [18]

CC(C)(O)c1cnn2c(-c3ccc(F)c(-c4c(F)cccc4C#N)c3)cnc2n1
inactive: activity change, positive = activation [15] -53.4% | Potency [3] | Potency [5] | Potency [6] | Potency [9] | Potency [19] | Potency [10] | Potency [18]
active: Potency [1] 54.9 µM | Potency [14] 27.3 µM | Potency [4] 5.49 µM | Potency [17] 5.49 µM | Potency [8] 4.9 µM

N#Cc1ccccc1N
inactive: Potency [1] | outcome [13] | activity change, positive = activation [15] -12.6% | Potency [3] | Potency [4] | Potency [5] | Potency [6] | Potency [16] | Potency [17] | Potency [7] | max response [8] 0.901% | Potency [9] | Potency [19] | Potency [10] | Potency [11] | Potency [18] | Potency [12]
